Reference: PubChem BioAssay
Active and inactive are the calls of the source. Unless noted, how the calls were made is not given here.

Columns and labels:
[1] = resazurin metabolic signal in HepG2 cells – cell-based, resazurin fluorescence, 24 h, PK04 Diversity Set, profiling panel (AID 1172); conditions: HepG2 viability, higher = more signal
[2] = budding yeast growth changes without added modifier – OD600, strain BY4716, 24 h, basal condition, primary screen (AID 1173); conditions: S. cerevisiae BY4716 growth, OD600, 24 h; higher = more signal, called active from +8 up or from −8 down
[3] = viability profiling in MM1S myeloma cells – cell-based, resazurin fluorescence, basal, 24 h, PK04 Diversity Set, profiling panel (AID 1174); conditions: higher = more signal, called active from +8 up or from −8 down;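 further: MM1S multiple myeloma cell line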
[4] = target: Dihydroorotate dehydrogenase (quinone), mitochondrial (Plasmodium falciparum (isolate 3D7)) (UniProt Q08210); test: inhibition of P. falciparum DHODH – biochemical, C-terminal His tag, absorbance 600 nm, primary screen (AID 1175); conditions: PfDHODH enzyme, DCIP absorbance 600 nm; higher = more signal, called active from +8 up or from −8 down;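 further: recombinant parasite enzyme with a five histidine tag at its C terminus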
[5] = inhibition of PAO1 biofilm formation – strain PAO1, LB-PBS medium, absorbance 600 nm, primary screen (AID 1176); conditions: P. aeruginosa PAO1 growth/biofilm, A600, 12 h; higher = more signal
[6] = growth modulation of vineyard yeast isolate – strain RM11-1a, OD600, basal, 24 h, primary screen (AID 1177);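 further: cultures grown under basal conditions with no added stressor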; conditions: S. cerevisiae RM11-1a growth, OD600, 24 h; higher = more signal, called active from +8 up or from −8 down
[7] = growth of efflux-deficient E. coli DRC39 – strain DRC39, OD650, 24 h, E. coli filamentation inducers, primary screen (AID 1178);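 further: growth measured as culture turbidity by optical density at 650 nm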; conditions: E. coli DRC39 acrAB, higher = more signal, called active from +8 up or from −8 down
[8] = growth of efflux-deficient E. coli DRC39 – strain DRC39, OD650, 48 h, E. coli filamentation inducers, primary screen (AID 1179);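 further: screen aims at cell division blockers that make cells filament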; conditions: E. coli DRC39 delta-acrAB growth, higher = more signal, called active from +8 up or from −8 down
[9] = viability profiling in RPMI8226 myeloma cells – cell-based, resazurin fluorescence, basal, 24 h, PK04 Diversity Set, profiling panel (AID 1180); conditions: higher = more signal;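 further: RPMI8826 multiple myeloma cell line at 5000 cells per well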
[10] = target: E3 ubiquitin-protein ligase XIAP (Homo sapiens) (UniProt P98170); test: small molecules binding XIAP protein – biophysical, small-molecule microarray, fluorescence 635 nm, primary screen (AID 1181); conditions: higher = more signal;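 further: score merges 667 nm emission and signal to noise over triplicate slides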
[11] = tested on: XIP peptide (Xip251-270) binding; test: XIP fragment 251-270 binding compounds – biochemical, small-molecule microarray, fluorescence 635/667 nm, 0.1 µg/mL protein, primary screen (AID 1182); conditions: fluorescent protein binding, 635 nm, higher = more signal, called active from +8 up or from −8 down
XIP peptide (Xip251-270) = test: compounds binding XIP fragment 251-270 – biochemical, small-molecule microarray, fluorescence 635/667 nm, 0.5 µg/mL protein, primary screen (AID 1183); conditions: fluorescence 635 nm, higher = more signal
[12] = blood-stage malaria parasite viability loss – strain 3D7, DAPI fluorescence, 100 nL, primary screen (AID 1184);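 further: parasites grown inside human red blood cells in medium with human serum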; conditions: P. falciparum 3D7 growth, 3 d, higher = more signal
[13] = target: Homeobox protein Hox-A13 (Mus musculus) (UniProt Q62424); test: disruptors of Hoxa13 oligonucleotide interaction – biochemical, fluorescence polarization, labeled oligonucleotide, primary screen (AID 1185); conditions: Hoxa13:DNA binding, 15 min, higher = more signal, called active from +8 up or from −8 down
[14] = blockers of DNA damage checkpoint Chk1 activation – imaging, HeLa, hydroxyurea, phospho-Chk1 antibody, percent positive cells, primary screen (AID 1186); conditions: hydroxyurea-induced phospho-Chk1 immunofluorescence imaging, higher = more signal
[15] = blockers of DNA damage checkpoint Chk1 activation – imaging, HeLa, hydroxyurea, phospho-Chk1 nuclear intensity, primary screen (AID 1187); conditions: hydroxyurea-induced phospho-Chk1 immunofluorescence imaging, higher = more signal

E3 ubiquitin-protein ligase XIAP (Homo sapiens), sequence (P98170 whole entry, looked up, the tested form may be a part): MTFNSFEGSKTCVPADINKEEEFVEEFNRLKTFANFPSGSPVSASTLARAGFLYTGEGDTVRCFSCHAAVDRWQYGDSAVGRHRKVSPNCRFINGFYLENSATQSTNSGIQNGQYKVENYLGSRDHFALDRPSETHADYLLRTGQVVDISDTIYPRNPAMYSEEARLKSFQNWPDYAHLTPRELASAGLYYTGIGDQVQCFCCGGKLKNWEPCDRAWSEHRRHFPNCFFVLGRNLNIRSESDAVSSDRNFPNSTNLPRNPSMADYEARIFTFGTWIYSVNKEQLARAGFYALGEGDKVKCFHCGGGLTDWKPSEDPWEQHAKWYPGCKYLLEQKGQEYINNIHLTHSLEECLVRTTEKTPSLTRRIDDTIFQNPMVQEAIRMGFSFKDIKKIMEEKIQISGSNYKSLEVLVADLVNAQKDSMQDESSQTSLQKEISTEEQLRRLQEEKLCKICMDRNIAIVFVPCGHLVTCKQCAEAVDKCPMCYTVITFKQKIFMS
Homeobox protein Hox-A13 (Mus musculus), sequence (Q62424 whole entry, looked up): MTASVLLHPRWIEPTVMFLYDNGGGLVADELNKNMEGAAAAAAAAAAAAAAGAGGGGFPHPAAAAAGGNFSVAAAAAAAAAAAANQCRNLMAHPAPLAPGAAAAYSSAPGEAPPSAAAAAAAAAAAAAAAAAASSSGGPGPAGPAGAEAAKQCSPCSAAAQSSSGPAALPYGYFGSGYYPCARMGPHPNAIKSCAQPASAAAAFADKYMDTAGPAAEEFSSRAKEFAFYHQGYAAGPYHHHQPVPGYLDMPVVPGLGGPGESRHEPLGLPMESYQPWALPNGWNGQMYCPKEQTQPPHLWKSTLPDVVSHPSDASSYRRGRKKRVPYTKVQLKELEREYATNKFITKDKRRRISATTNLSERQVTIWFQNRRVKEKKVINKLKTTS
Dihydroorotate dehydrogenase (quinone), mitochondrial (Plasmodium falciparum (isolate 3D7)), sequence (Q08210 whole entry, looked up): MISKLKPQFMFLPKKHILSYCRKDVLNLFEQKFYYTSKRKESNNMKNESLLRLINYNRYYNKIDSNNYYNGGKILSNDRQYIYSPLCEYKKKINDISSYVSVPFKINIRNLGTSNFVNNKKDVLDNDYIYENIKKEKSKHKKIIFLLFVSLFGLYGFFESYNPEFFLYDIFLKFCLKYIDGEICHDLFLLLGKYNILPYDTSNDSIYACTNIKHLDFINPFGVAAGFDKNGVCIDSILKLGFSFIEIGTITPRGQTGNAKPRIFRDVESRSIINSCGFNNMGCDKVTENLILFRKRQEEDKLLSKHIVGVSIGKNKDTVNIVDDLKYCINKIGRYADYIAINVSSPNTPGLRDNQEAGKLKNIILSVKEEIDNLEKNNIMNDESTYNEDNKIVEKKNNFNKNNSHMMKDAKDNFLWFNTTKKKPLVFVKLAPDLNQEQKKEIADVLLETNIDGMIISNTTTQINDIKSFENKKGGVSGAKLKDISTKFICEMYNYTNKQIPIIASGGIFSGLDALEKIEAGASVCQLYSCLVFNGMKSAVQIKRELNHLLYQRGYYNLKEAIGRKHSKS

Structure (SMILES)	z-score [1]	z-score [2]	z-score [3]	composite z-score [4]	z-score [5]	z-score [6]	z-score [7]	z-score [8]	z-score [9]	composite z-score [10]	composite z-score [11]	composite z-score (XIP peptide (Xip251-270))	z-score [12]	z-score [13]	z-score [14]	z-score [15]
O=c1cccc(CCc2ccccc2)o1	-0.523	-3.45 (inactive)	-0.0074 (inactive)	-1.19 (inactive)	-0.156 (inactive)	-0.259 (inactive)	-0.74 (inactive)	-0.608 (inactive)	-0.753	0.273	0.223 (inactive)	0.903	2.16	-3.17 (inactive)	0.576 (inactive)	0.158 (inactive)
CC1=C2[C@@H](CCc3ccccc3)OB(O)C[C@@H]2n2c(=O)n(-c3ccccc3)c(=O)n2C1	-0.32	-2.07 (inactive)	-0.498 (inactive)	0.369 (inactive)	-0.177 (inactive)	-0.42 (inactive)	-0.618 (inactive)	-0.63 (inactive)	-0.582	0.0193	-0.105 (inactive)	0.777	1.65	-5.44 (inactive)	-0.0397 (inactive)	0.208 (inactive)
Cc1ccc([C@H]2C(C(=O)O)=C[C@@H](C)N2S(=O)(=O)c2ccc(C)cc2)cc1	-0.534	-0.704 (inactive)	-0.612 (inactive)	-0.377 (inactive)	-0.0322 (inactive)	-0.211 (inactive)	-0.654 (inactive)	-0.444 (inactive)	-1.52	0.254	1.78 (inactive)	-0.43	0.159	-3.09 (inactive)	0.502 (inactive)	0.176 (inactive)
CCOC(=O)C1=CC[C@@H](c2ccccc2)N(S(=O)(=O)c2ccc(C)cc2)[C@H]1C(=O)OCC	-0.0229	1.45 (inactive)	-0.424 (inactive)	-0.103 (inactive)	-0.0196 (inactive)	0.482 (inactive)	-0.0018 (inactive)	0.237 (inactive)	-0.904	-0.052	0.414 (inactive)	-0.404	-0.799	-5.23 (inactive)	0.0256 (inactive)	-0.831 (inactive)
[N-]=[N+]=NCc1ccccc1[C@H]1OC(c2ccc(OCCCO)cc2)=N[C@@]1(CCS(=O)(=O)c1ccccc1)C(=O)N1CCOCC1	-0.0894	0.798 (inactive)	-0.306 (inactive)	0.274 (inactive)	0.631 (inactive)	0.686 (inactive)	0.186 (inactive)	-0.109 (inactive)	-0.8	-0.309	1.53 (inactive)	0.768	-2.22	-3.2 (inactive)	-0.0312 (inactive)	0.246 (inactive)
O=C(NCc1ccccc1)[C@]1(CCS(=O)(=O)c2ccccc2)N=C(c2ccc(OCCCO)cc2)O[C@@H]1c1ccccc1	0.0669	1.08 (inactive)	-0.866 (inactive)	-0.549 (inactive)	0.0937 (inactive)	1.91 (inactive)	0.79 (inactive)	1.05 (inactive)	0.253	0.323	0.605 (inactive)	0.678	-2.18	-1.13 (inactive)	-0.362 (inactive)	-0.255 (inactive)
C=C(CCCC)C(=O)CC[C@H](OC(=O)c1cccnc1)c1cccc(OCCO)c1	-0.53	0.704 (inactive)	-1.29 (inactive)	-0.455 (inactive)	-0.21 (inactive)	1.7 (inactive)	0.477 (inactive)	0.262 (inactive)	-2.01	-0.0582	0.179 (inactive)	0.143	-3.03	-4.56 (inactive)	-0.296 (inactive)	-0.249 (inactive)
O=C(OCCF)C1=CCC(c2cccc(Cl)c2)O1 (configuration not stated)	-0.185	-2.59 (inactive)	0.0509 (inactive)	-1.71 (inactive)	-0.212 (inactive)	-1.56 (inactive)	-0.18 (inactive)	0.443 (inactive)	0.122	0.0176	-0.131 (inactive)	0.0075	0.65	-0.701 (inactive)	0.0006 (inactive)	0.215 (inactive)
C=CCC(OC(C)=O)[C@@H]1[C@@H](N(Cc2cccc3ccccc23)C(=O)c2cccc3ccccc23)c2cc(OCCCO)ccc2N1C(=O)c1ccc2ccccc2n1 (some centres not stated)	-0.0111	-0.337 (inactive)	-0.388 (inactive)	-0.747 (inactive)	-0.334 (inactive)	-0.929 (inactive)	0.854 (inactive)	0.424 (inactive)	-0.0685	-0.124	0.376 (inactive)	0.343	-1.29	-2.11 (inactive)	0.316 (inactive)	0.545 (inactive)
[N-]=[N+]=Nc1ccccc1[C@H]1OC(c2ccc(OCCCO)cc2)=N[C@@]1(CCS(=O)(=O)c1ccccc1)C(=O)O	0.181	-1.65 (inactive)	0.169 (inactive)	0.737 (inactive)	-0.319 (inactive)	-0.0777 (inactive)	2.08 (inactive)	0.499 (inactive)	0.438	0.143	0.835 (inactive)	0.824	-1.46	-4.02 (inactive)	0.189 (inactive)	0.222 (inactive)
O=C/C=C/c1ccc(Cl)cc1	-0.831	-18 (active)	-0.832 (inactive)	-1.96 (inactive)	0.475 (inactive)	-4.94 (inactive)	0.3 (inactive)	0.782 (inactive)	-0.81	-0.134	-1.5 (inactive)	-0.314	0.364	0.168 (inactive)	-0.0674 (inactive)	-0.659 (inactive)
Cc1ccc(S[C@]2(C(=O)O)CC(=O)N(C3Cc4ccccc4C3)[C@@H]2c2ccc(CO)cc2I)cc1	0.186	-1.99 (inactive)	-1.95 (inactive)	0.0058 (inactive)	-0.109 (inactive)	-0.219 (inactive)	0.602 (inactive)	0.447 (inactive)	-1.78	-0.0726	-0.33 (inactive)	0.464	-0.111	-2.79 (inactive)	0.229 (inactive)	0.584 (inactive)
